According to PubChem BioAssay AID463205 (Broad Institute, 2010):
About 20 (0.8%) of roughly 2,400 compounds were called active.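 The calls were made as follows: active = AC50 no more than ten times the highest tested concentration, or full inhibition at every dose giving a flat fit (cut at about 30 µM in these data); inconclusive = flat fit with activity between 30% and 70%, or poor-quality invalid fit; inactive = AC50 more than ten times the top tested dose.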 Many of the other results were omitted from the sample, so actives are more common in it than they were.

Assay: luciferase-based ADP detection interference – biochemical, luminescence, cell-free, homogeneous, artefact control for GSK-3a inhibitor project, dose response (AID 463205);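 also: kinase-free counter-screen against the ADP-Glo detection reagents only; potency is for inhibitors that reduce the luminescence signal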
Settings: Cell-free ADP-Glo detection reagents, 5 uM ADP

AC50, inactive:
OCc1cn(-c2ccccc2)nn1 > 30 µM
COc1ccc(S(=O)(=O)Nc2c(C(=O)O)[nH]c3ccc(OC)cc23)cc1 > 30 µM
CCCCCCCCCCCCCCCC[N+](C)(C)CC > 30 µM
O=C(CSc1ccccn1)Nc1nc2ccc(Br)cc2s1 > 30 µM
CCOC(=O)CC(C#N)c1c[nH]c2ccccc12 (stereo unspecified) > 30 µM
CNc1ccc(/C=C/C(=O)c2ccc3c(c2)OCCO3)cc1[N+](=O)[O-] > 30 µM
COCCNC(=O)c1ccc(Cn2c(=S)[nH]c3cc4c(cc3c2=O)OCO4)cc1 > 30 µM
Cc1ccc(OCC(=O)N2CCN(c3nnc(-c4ccccc4)c4ccccc34)CC2)cc1 > 30 µM
Cc1ccc(C)c(N2CC(C(=O)Nc3nccs3)CC2=O)c1 (stereo unspecified) > 30 µM
CCc1c(C)c(C#N)c2nc3ccccc3n2c1NC > 30 µM
Cc1nc(NCC2CCCO2)nc2c1C(=O)CC(C)(C)C2 (stereo unspecified) > 30 µM
NCCNc1ccc([N+](=O)[O-])c(NC2CC2)c1 > 30 µM
Cc1ccc2c(c1)COc1c3ccc(C(=O)N4CCOCC4)cc3nn1-2 > 30 µM
COc1cc(/C=N/NC(=O)c2cccc(C(=O)N/N=C/c3ccc(O)c(OC)c3)n2)ccc1O > 30 µM
CC(C)N=C(NC#N)SCc1ccc(F)cc1 > 30 µM
N#Cc1c(NC(=O)CSc2n[nH]c(N)n2)oc(-c2ccccc2)c1-c1ccccc1 > 30 µM
Cc1nc2cc(-c3ccccc3)ccc2o1 > 30 µM
CCCOc1ccccc1NC(=O)Nc1ccccc1Cl > 30 µM
COc1c2ccccc2nc2ccccc12 > 30 µM
CCCNC(=O)NC(C(=O)OC)C12CC3CC(CC(C3)C1)C2 (stereo unspecified) > 30 µM
COc1cccc(NC(=O)[C@@H]2CCCN2S(=O)(=O)c2cccc3cccnc23)c1 > 30 µM
